56 compounds from PubChem BioAssay AID449739 (Vanderbilt High Throughput Screening Facility, 2010) can be followed below.

SMILES strings stand for the structures. The campaign covered roughly 100,000 compounds. About 4,200 (4.2%) were called active. The sample holds actives, similar compounds and a random draw of the others, so the mix is not that of the screen.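 Rule for the calls: active = single-dose well whose peak fluorescence ratio is a statistical outlier from its plate by either plate-standardised score or position-corrected B-score; inactive = the rest.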

Sequence of Voltage-dependent T-type calcium channel subunit alpha-1H (Homo sapiens) (O95180 whole entry, looked up): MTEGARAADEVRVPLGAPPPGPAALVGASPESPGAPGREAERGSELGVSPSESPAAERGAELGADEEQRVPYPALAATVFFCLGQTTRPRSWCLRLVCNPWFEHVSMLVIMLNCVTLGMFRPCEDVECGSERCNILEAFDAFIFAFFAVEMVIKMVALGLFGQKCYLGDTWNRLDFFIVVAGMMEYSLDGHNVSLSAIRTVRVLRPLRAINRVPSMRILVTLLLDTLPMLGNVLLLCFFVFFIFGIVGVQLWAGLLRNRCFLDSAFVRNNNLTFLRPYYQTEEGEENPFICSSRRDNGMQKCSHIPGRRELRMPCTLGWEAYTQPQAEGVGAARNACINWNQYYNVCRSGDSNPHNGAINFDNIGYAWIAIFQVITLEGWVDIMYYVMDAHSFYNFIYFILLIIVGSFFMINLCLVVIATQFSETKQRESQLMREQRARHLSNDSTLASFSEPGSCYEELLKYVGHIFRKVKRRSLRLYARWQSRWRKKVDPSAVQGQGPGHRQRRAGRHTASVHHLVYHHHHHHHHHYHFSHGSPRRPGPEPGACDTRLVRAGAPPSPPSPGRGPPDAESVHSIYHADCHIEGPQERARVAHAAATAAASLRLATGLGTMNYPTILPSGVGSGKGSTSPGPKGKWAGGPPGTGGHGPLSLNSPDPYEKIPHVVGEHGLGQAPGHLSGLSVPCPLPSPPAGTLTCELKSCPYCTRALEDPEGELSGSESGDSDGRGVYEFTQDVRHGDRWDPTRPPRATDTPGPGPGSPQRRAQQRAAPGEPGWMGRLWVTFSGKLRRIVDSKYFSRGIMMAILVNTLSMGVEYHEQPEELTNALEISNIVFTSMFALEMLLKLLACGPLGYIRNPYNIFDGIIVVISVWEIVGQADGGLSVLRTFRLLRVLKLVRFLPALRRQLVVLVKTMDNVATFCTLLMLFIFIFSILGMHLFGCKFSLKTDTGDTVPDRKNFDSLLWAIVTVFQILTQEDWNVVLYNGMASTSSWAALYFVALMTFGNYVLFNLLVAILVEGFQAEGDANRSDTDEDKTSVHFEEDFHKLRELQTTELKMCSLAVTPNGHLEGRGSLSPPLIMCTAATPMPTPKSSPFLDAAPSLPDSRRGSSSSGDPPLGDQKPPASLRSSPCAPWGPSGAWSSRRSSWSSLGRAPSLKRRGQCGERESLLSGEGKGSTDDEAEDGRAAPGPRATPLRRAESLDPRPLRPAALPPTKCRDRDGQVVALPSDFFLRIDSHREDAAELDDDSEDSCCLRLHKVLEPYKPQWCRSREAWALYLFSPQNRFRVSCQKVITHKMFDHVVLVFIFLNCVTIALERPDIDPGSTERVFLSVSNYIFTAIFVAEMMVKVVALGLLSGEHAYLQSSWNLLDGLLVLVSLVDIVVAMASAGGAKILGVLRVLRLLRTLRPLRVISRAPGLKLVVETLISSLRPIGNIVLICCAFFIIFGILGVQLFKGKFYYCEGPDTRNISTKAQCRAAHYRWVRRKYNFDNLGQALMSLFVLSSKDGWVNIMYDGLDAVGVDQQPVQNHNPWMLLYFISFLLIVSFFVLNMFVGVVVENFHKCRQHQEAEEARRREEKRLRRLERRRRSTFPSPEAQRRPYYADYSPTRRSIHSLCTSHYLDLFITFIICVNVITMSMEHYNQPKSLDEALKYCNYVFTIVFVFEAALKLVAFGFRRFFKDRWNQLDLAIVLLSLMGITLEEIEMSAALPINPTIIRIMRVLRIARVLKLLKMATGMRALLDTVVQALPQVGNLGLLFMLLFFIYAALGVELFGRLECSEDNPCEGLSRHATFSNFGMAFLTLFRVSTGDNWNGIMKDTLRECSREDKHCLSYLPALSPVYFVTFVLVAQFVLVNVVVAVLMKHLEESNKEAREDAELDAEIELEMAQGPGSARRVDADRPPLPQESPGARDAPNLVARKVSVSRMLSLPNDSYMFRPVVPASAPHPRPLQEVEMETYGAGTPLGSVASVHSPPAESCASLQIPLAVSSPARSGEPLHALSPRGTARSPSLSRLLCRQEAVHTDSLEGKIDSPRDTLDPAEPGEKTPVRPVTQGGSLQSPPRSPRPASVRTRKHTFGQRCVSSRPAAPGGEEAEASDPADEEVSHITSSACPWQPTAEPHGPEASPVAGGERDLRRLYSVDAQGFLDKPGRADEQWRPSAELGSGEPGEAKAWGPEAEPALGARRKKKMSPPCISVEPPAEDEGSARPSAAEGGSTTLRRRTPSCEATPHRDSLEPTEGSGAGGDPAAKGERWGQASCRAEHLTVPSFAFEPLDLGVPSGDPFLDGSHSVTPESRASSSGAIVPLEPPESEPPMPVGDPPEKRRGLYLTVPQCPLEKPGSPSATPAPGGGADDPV

The assay has as its target Voltage-dependent T-type calcium channel subunit alpha-1H (Homo sapiens) (UniProt O95180). Kind of assay: Cav3.2 calcium influx blockers – cell-based, Fluo-4 calcium fluorescence, FDSS, MLSMR library, primary screen (AID 449739). As to conditions: Cav3.2-expressing cells, at 10 µM, stronger effect = lower value.
As for `COc1cc(NC(=O)c2cncc(-c3ccc(C#N)cc3)c2)cc(C(=O)Nc2cccc(C(F)(F)F)c2)c1`, the B-score is 0.721 (inactive).
Take `CCNC(=S)NNC(=O)Cc1ccccc1`: the B-score is 0.703 (inactive).
To `COc1ccc(CNC(=O)[C@@H]2CC=C[C@@H]3CCN(C4CC4)C(=O)[C@@H]32)cc1` belongs 1.86 (inactive); to `O=C(CCn1c(=O)[nH]c2ccccc2c1=O)NCCCN1CCN(c2cccc(Cl)c2)CC1`, -7.26 (active).
Take `C=C1C2C[C@H](O)C(C)(C)[C@@]2(O)[C@H](O)C[C@]23C[C@@](C)(O)[C@H](CC[C@H]12)[C@H]3O` (stereo partly specified): the B-score is 0.00132 (inactive).
To `CCOC(=O)c1ccc(N2C(=O)CC(N3CC(C)OC(C)C3)C2=O)cc1` (stereo unspecified) belongs 0.246 (inactive); to `CC(C)c1ccc(C(=O)NCCCc2ccccc2)cc1`, -4.2 (active).
To `CCCC(=O)Nc1c(O)c2ccccc2[nH]c1=O` belongs -0.361 (inactive); to `Cc1cccc(N2CCN(C(c3ccc(N(C)C)cc3)c3nnnn3C(C)(C)C)CC2)c1C` (stereo unspecified), -3.44 (inactive).
Consider `COc1ccc(CCNC(=O)C2CC3Cn4c(nc5cc(C)c(C)cc54)C3N2C)cc1` (stereo unspecified), for which the B-score was 0.841 (inactive).
To `CCCCCCn1c(CN2CCCC(C)C2)nc2c1c(=O)n(C)c(=O)n2C` (stereo unspecified) belongs -3.75 (active); to `O=C(COc1ccc2c(C(F)(F)F)cc(=O)oc2c1)Nc1ccc2c(c1)OCCO2`, -0.232 (inactive).
As to `COc1cc(C2OC(c3cc(OC)c(OC)c(OC)c3)C(C)C2C)cc(OC)c1OC` (stereo unspecified), the B-score was -2.38 (inactive).
For `COC(=O)c1sccc1NC(=O)CCC1CCCC1`, the B-score was -0.847 (inactive).
To `Cc1ccc(-n2c(SCC(=O)Nc3ccc4c(c3)OCO4)nnc2-c2ccoc2C)cc1` belongs -0.45 (inactive); to `COc1ccc(Cl)cc1C(=O)NCC#N`, 0.746 (inactive); to `C#CCOCCOCCOCCNc1nc(N2CCN(C(=O)C([C@@H](C)CC)n3cc(C(N)COC(=O)C(F)(F)F)nn3)CC2)nc(N2CCN(C(=O)[C@H](Cc3ccc(O)cc3)n3cc(C(N)[C@H](C)CC)nn3)CC2)n1` (stereo partly specified), 0.00651 (inactive).
To `CCn1c(O)c2ccc(C(=O)N=NC(=O)c3cccnc3)cc2c1O` belongs -0.0483 (inactive).
Regarding `COP1(=O)C[C@@H](O)[C@@H](O)[C@@H](COCc2ccccc2)O1` (stereo partly specified), the B-score is 0.634 (inactive).
`N#Cc1c(C(F)(F)F)cc(-c2ccccc2)nc1SCC(=O)N1CCOCC1`: the B-score is 1.07 (inactive).
To `CCOC(=O)c1ccc(NC(=O)c2nc[nH]c2C(=O)N[C@@H](CCCCNC(=O)OC(C)(C)C)C(=O)OC(C)(C)C)cc1` belongs -0.307 (inactive); to `O=C(NCc1cc(C(F)(F)F)cc(C(F)(F)F)c1)C1CC(c2cccc(F)c2)=NO1` (stereo unspecified), -0.916 (inactive).
To `CCN1CCN(Cc2nc3c(c(=O)n(C)c(=O)n3C)n2CC(=O)c2ccccc2)CC1` belongs 0.531 (inactive); to `O=C(NCCC1=CCCCC1)C1CCN(Cc2cnn(-c3ccccc3)c2-n2cccc2)CC1`, -5.79 (active); to `O=C(CSCc1ccc([N+](=O)[O-])cc1)NCCSCc1ccccc1`, -6.39 (active).
Consider `COc1ccccc1C(=O)Nc1ccc(NC(=O)c2ccco2)c(C)c1`, for which the B-score was -5.24 (active).
Take `O=C(Nc1ccccc1)N1CCN(Cc2ccccc2)CC1`: the B-score was 0.4 (inactive).
On to `CC(C)CC(CO)N1CCN(C(=O)c2ccc(Cl)cc2Cl)CCC1=O` (stereo unspecified), for which the B-score was 0.363 (inactive).
To `C=C(C)COc1ccc(-c2n[nH]c(C)c2-c2ccccc2OC)c(O)c1` belongs -1.28 (inactive); to `O=C(CN1CCOCC1)Nc1ccccc1`, -0.393 (inactive); to `CCNc1nc(N)nc(-c2cc(Cl)ccc2OC)n1`, 0.499 (inactive).
As to `CC(C)(C)NS(=O)(=O)c1ccc(NC(=O)NC2CCCCC2)cc1`, the B-score is -0.833 (inactive).
To `Cc1cccc2cc(C#N)c(N3CCCC3)nc12` belongs -0.395 (inactive); to `O=C(CCCN1C(=O)c2cccc3cccc(c23)C1=O)N1CCN(Cc2ccc3c(c2)OCO3)CC1`, -2.86 (inactive); to `CC(C)CC(=O)N/C(N)=N/c1nc2ccccc2s1`, -4.05 (active).
To `COc1ccc(NC(=O)CSc2nc(N)c(-c3ccccc3)c(=O)[nH]2)cc1` belongs 0.0212 (inactive); to `COc1cccc(NC(=S)N(CCc2c(C)[nH]c3ccccc23)Cc2ccco2)c1`, -2.67 (inactive).
To `COc1cc(OC)c2ccc(=O)oc2c1C(CCN1CCN(c2ccccc2)CC1)c1ccc2c(c1)OCO2` (stereo unspecified) belongs -0.318 (inactive); to `COc1ccccc1-c1nnc(SCC(=O)N2CC(C)CC(C)C2)o1` (stereo unspecified), 0.0644 (inactive); to `CCCC(=O)Nc1cc(OCC)c(NC(=O)NC2CCCCC2)cc1OCC`, 0.0578 (inactive).
As to `CCOC(=O)C1Cn2c(nc3c(c2=O)C(C)(CC)Cc2ccccc2-3)S1` (stereo unspecified), the B-score was -9.41 (active).
To `Cn1c(C(=O)N2CCC(C(N)=O)CC2)cc2c(=O)n(C)c3ccccc3c21` belongs 0.0764 (inactive); to `COc1ccc(C(=O)Nc2nc(-c3ccc(OC)cc3)c(-c3ccc([N+](=O)[O-])cc3)s2)cc1`, -2.13 (inactive); to `CC(C)C(=O)NC(=S)Nc1ccccc1F`, -0.107 (inactive).
To `O=C(Cc1ccc(-n2c(=O)c3sccc3n(Cc3ccc(F)cc3)c2=O)cc1)NCc1ccco1` belongs -0.875 (inactive).
On to `Cc1[nH]n(-c2ccc(Cl)cc2)c(=O)c1/C=N/n1c(C)nc2ccccc2c1=O`, for which the B-score is -2.58 (inactive).
Take `N=c1c2c(-c3ccccc3)c(-c3ccccc3)oc2ncn1Cc1ccco1`: the B-score was -2.43 (inactive).
To `O=C(NCC1CC1)c1onc(CSc2ccccc2)c1C(=O)NCC1CC1` belongs -1.14 (inactive).
To `O=C(NCCc1ccc2c(c1)OCCO2)c1cc2ccccc2o1` belongs -3.85 (active).
To `CCOc1ccccc1Nc1nnc(SCc2ccc(C(=O)OC)o2)s1` belongs -3.2 (inactive); to `COc1cccc(/C=N/NC(=O)C(=O)N2CCCC2)c1`, 1.2 (inactive).
For `O=C(CCCn1c(SCC(=O)c2ccc(F)cc2)nc2ccccc2c1=O)NCc1ccco1`, the B-score is -2.82 (inactive).
`COc1ccccc1NC(=O)CSc1nnc(Cc2cccn2C)n1-c1ccc(F)cc1`: the B-score was -2.37 (inactive).
To `CCOc1ccc(NC(=O)CC2C(=O)N(c3ccccc3)C(=O)N2CCOC)cc1` (stereo unspecified) belongs 0.221 (inactive); to `COc1ccc(-n2c(Cc3cccn3C)nnc2SCC(=O)Nc2cc(C)cc(C)c2)cc1`, -8.52 (active).
To `COc1cccc(C(=O)NNC(=O)c2ccccc2Br)c1` belongs 0.232 (inactive).
